This is part of a sample that, as a whole, favours compounds with a hit. Of some 83,000 tested, about 20% had one in any assay.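 Step 1: grow cells in 96-well plates. Step 2: add test compound at a single concentration. Step 3: incubate 48 h. Step 4: record percent growth.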 Activity calls are given as the source filed them. How the source made its calls: active means growth percent below 10; inactive means the rest.
What was measured:
Assay in all cases: NCI-60 one-dose screen, 48 h (100 = growth as untreated, 0 = no growth, -100 = all killed)
Conditions in all cases: 10 µM unless noted
[1] = system: NCI-H23 lung
[2] = system: NCI-H322M lung
[3] = system: HOP-62 NSCLC
[4] = system: NCI-H460 lung
[5] = system: HOP-92 NSCLC
[6] = system: NCI-H522 lung
[7] = system: A549/ATCC NSCLC
[8] = system: 786-0 renal
[9] = system: COLO 205 colon

Measured: growth

C=C1C(=O)C2CCC1C2 (stereo not given)
inactive: [1] 107% | [2] 97.5% | [3] 102% | [4] 113% | [5] 102% | [6] 91.8% | [7] 98.4% | [8] 92.8% | [9] 112%

CCOC(=O)/C(C)=C\c1ccc(OC)c(OC)c1
inactive: [1] 98.1% | [2] 101% | [3] 105% | [4] 102% | [5] 93.6% | [6] 107% | [7] 101% | [8] 95.5% | [9] 105%

CC(=O)N(C(C)=O)c1ccc(C)cc1
inactive: [1] 98.1% | [2] 102% | [3] 105% | [4] 107% | [5] 99.5% | [6] 113% | [7] 104% | [8] 92.7% | [9] 119%

CCNC(=O)OCCc1c2ccccc2nc2ccccc12
inactive: [1] 111% | [2] 108% | [3] 109% | [4] 108% | [5] 13.4% | [6] 94.3% | [7] 101% | [8] 112% | [9] 124%

COc1ccc(-c2csc(NC(=O)Nc3nc(-c4ccc(OC)cc4)cs3)n2)cc1
inactive: [1] 66.8% | [2] 90.1% | [3] 106% | [4] 84.7% | [5] 89% | [7] 81.3% | [8] 97.8% | [9] 98.5%

Cc1ccc(N2C(=O)c3cccc4c(N)c(S(=O)(=O)O)cc(c34)C2=O)cc1
inactive: [1] 95.7% | [2] 114% | [3] 107% | [4] 104% | [5] 86.1% | [6] 84.5% | [7] 104% | [8] 104% | [9] 109%

CCOC(=O)c1ccc(NC(C)=O)o1
inactive: [1] 105% | [2] 108% | [3] 86.3% | [4] 87.2% | [5] 103% | [6] 95.2% | [7] 76.2% | [8] 105% | [9] 106%

CCCCCCCCCCCCSC1=C(Cl)C(=O)C(OC)=C(OC)C1=O
active: [6] -63.3%
inactive: [1] 43.7% | [2] 75.8% | [3] 75.2% | [4] 18.2% | [5] 57.9% | [7] 29.4% | [8] 65.6% | [9] 55.4%

COc1ccc(Br)c(C=O)c1
inactive: [1] 91.4% | [2] 89.8% | [3] 67.4% | [4] 101% | [5] 68.8% | [6] 98.2% | [7] 92.6% | [8] 69.3% | [9] 102%

O=C1C=C[C@H](O)[C@@]2(CO)O[C@@H]12
inactive: [1] 93.1% | [2] 114% | [3] 126% | [4] 121% | [5] 64.6% | [7] 144% | [8] 102%
active: [6] -60.6% | [9] 3.59%

OCCc1ccc(Cl)cc1
inactive: [1] 104% | [2] 101% | [3] 95.9% | [4] 109% | [5] 105% | [6] 89.8% | [7] 88.8% | [8] 95.6% | [9] 109%

N#Cc1ccc(OC(=O)Nc2c(Cl)cc(Cl)cc2Cl)cc1
inactive: [1] 109% | [2] 100% | [3] 103% | [4] 139% | [5] 98.9% | [7] 96.3% | [8] 100% | [9] 128%

S=CN1CCCCC1
inactive: [1] 105% | [2] 102% | [3] 108% | [4] 109% | [5] 103% | [6] 109% | [7] 91.8% | [8] 102% | [9] 121%

O=C(c1ccccc1)c1ccc(-c2ccc(O)cc2)cc1
inactive: [1] 66.1% | [2] 37.8% | [3] 43% | [4] 43.8% | [5] 71.7% | [6] 25.8% | [7] 38.6% | [8] 72.8% | [9] 142%

CC(=O)Nc1ncc(S(=O)(=O)c2ccc([N+](=O)[O-])cc2)s1
inactive: [1] 117% | [2] 113% | [3] 93.2% | [4] 113% | [5] 110% | [6] 94.3% | [7] 103% | [8] 98% | [9] 106%

NNc1ncnc2c1ncn2C1OC(CO)C(O)C1O (stereo not given)
active: [4] 2.13%
inactive: [1] 66% | [2] 40% | [3] 15% | [5] 34.9% | [6] 20.1% | [7] 18% | [8] 35.9% | [9] 40.4%

Nc1ccc(F)cc1F
inactive: [1] 103% | [3] 109% | [4] 105% | [5] 77.4% | [6] 102% | [7] 105% | [8] 98.6% | [9] 110%

COc1ccc(C2CC(c3ccccc3)=Nc3ccccc3S2)cc1 (stereo not given)
inactive: [1] 98% | [2] 90.3% | [3] 98.7% | [4] 105% | [5] 87.1% | [6] 77.6% | [7] 111% | [8] 98.2% | [9] 97.1%

Oc1cc2ccccc2c(-c2c(O)c(O)cc3ccccc23)c1O
inactive: [1] 41.5% | [2] 47.9% | [3] 42.3% | [7] 36.1% | [8] 50% | [9] 58.1%
active: [4] 9.65% | [5] -22.5% | [6] 1.24%

c1ccc(-c2ccc3ccccc3c2)cc1
inactive: [1] 100% | [2] 85% | [3] 85.3% | [4] 102% | [5] 77% | [6] 57.1% | [7] 84.2% | [8] 112% | [9] 96.3%

COc1ccc2c(c1)Nc1ccccc1S2
inactive: [1] 104% | [2] 101% | [3] 105% | [4] 109% | [5] 78.5% | [6] 98.9% | [7] 104% | [8] 98.7% | [9] 111%

CCN(CC)c1ccc2nc3ccc(N=Nc4ccc(N(C)C)cc4)cc3[n+](-c3ccccc3)c2c1
inactive: [2] 25.2%
active: [1] -64.9% | [3] -87.9% | [4] -66.4% | [5] -14.6% | [6] -44.9% | [7] 3.32% | [8] -56.8% | [9] -89.9%

CCOC(OCC)C(=O)c1ccccc1
inactive: [1] 127% | [2] 100% | [3] 98.5% | [4] 99.7% | [5] 41.3% | [6] 85.2% | [7] 90.2% | [8] 107% | [9] 104%

O=C(Nc1cccc(Cl)c1)c1ccc(Cl)cc1Cl
inactive: [1] 99.4% | [2] 103% | [3] 92.3% | [4] 95.1% | [5] 95.7% | [6] 78.1% | [7] 81.1% | [8] 88.4% | [9] 101%

CC(CO)(CO)C(=O)O
inactive: [1] 110% | [2] 99.3% | [3] 95.7% | [4] 105% | [5] 86.3% | [6] 101% | [7] 102% | [8] 105% | [9] 109%

Oc1cc(O)c2c(c1)O[C@H](c1ccc(O)c(O)c1)[C@@H](O)C2
inactive: [1] 95.2% | [2] 105% | [3] 107% | [4] 113% | [5] 98.5% | [6] 89.5% | [7] 97% | [8] 106% | [9] 108%

Cc1c(Cl)cccc1NC(=S)NC(=O)c1ccccc1
inactive: [1] 85.5% | [2] 97.4% | [3] 110% | [4] 103% | [5] 71.8% | [6] 59% | [7] 75% | [8] 120% | [9] 109%

— PubChem BioAssay (NCI)
